Sampled rows, rich in hits. Any-hit rate of the full collection: about 1.6%.
KCNQ2 enhance: enhances the rat KCNQ2 potassium channel; O88943; B-score at 10 µM; AID 2239; 310,000 tested, 0.54% active; CHO-K1 KCNQ2, FluxOR thallium flux fluorescence; stronger effect = higher value;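 active = fluorescence ratio B-score at least 3 SD of library B-scores, with initial fluorescence B-score within 3 of them, cut at about 5.3 in these data; same plate scores as AID 2156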;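 note: B-score of peak minus minimum over baseline fluorescence ratio after K+ and Tl+ stimulus; positive B-score means potentiation of KCNQ2 with more thallium influx and brighter signal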
Target sequence (O88943 whole entry, looked up): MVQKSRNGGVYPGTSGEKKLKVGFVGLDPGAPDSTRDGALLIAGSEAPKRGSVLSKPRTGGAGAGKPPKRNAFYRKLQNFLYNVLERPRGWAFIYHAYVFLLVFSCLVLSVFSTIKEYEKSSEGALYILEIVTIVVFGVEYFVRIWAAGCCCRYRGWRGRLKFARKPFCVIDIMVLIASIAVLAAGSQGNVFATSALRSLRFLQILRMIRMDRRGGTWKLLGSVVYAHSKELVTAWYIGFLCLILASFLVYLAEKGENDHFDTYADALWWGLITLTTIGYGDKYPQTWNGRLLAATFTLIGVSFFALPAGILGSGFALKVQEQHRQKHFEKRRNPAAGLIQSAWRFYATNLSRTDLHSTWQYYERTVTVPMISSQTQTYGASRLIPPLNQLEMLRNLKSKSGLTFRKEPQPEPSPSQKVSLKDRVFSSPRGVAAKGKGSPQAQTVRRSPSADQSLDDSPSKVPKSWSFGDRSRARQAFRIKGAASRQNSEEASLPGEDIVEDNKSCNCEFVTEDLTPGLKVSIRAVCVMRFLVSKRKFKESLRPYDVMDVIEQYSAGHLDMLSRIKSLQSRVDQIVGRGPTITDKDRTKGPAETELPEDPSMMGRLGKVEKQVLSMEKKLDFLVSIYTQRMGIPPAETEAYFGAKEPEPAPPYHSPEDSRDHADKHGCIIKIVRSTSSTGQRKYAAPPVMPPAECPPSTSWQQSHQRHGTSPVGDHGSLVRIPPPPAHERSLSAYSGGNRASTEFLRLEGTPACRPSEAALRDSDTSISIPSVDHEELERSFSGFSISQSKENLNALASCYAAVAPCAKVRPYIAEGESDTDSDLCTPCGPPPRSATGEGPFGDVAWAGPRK
KCNQ2 block: KCNQ2 (rat) channel inhibition. CHO-K1 KCNQ2, FluxOR thallium flux, 20 min; stronger effect = lower value. B-score at 10 µM. 310,000 tested, 1.1% active;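 active = fluorescence ratio B-score at most minus 3 library SDs, with starting brightness B-score within 2 library SDs, cut at about -5.5 in these data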
KCNQ2 block conf: confirmation of rat KCNQ2 potassium channel inhibitors. shares compounds with KCNQ2 block. KCNQ2-expressing cells, thallium flux, inhibition; stronger effect = lower value. activity change, negative = inhibition, % at 10 µM. 1,000 tested, 57% active
KCNQ1 spec: selectivity of KCNQ2 inhibitors against human KCNQ1; shares compounds with KCNQ2 block; KCNQ1-expressing cells, FluxOR thallium flux fluorescence; stronger effect = lower value; activity change, negative = inhibition, % at 10 µM; 1,000 tested, 15% active; AID 493026;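 active = activity change at least 3 SD of negative controls below their mean in both duplicate wells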;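 note: CHO cells stably transfected with KCNQ1 and depolarized by potassium stimulus; peak minus minimum fluorescence over baseline after thallium addition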
CHO Tl ctr: KCNQ2 inhibitor counter-screen hit in parental CHO cells | shares compounds with KCNQ2 block | thallium flux counter-screen; stronger effect = lower value | activity change, % at 10 µM | 1,000 tested, 14% active | AID 493029
KCNQ2 patch conf: blocks rat KCNQ2 current in automated patch clamp | AID 588531 | calls only at 10 µM | 550 tested, 49% active | KCNQ2-expressing cells | shares compounds with KCNQ2 block
Kir21 conf inh: confirmation of mouse Kir2.1 potassium channel inhibitors; Kir2.1-expressing cells, FluxOR thallium flux fluorescence; stronger effect = lower value; shares compounds with KCNQ2 enhance; AID 2032; 2,300 tested, 41% active; Tl flux remaining, % of negative control (stronger effect = lower value), % at 10 µM;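 active = Primary-screen hit whose thallium flux fell at least 3 control SD below untreated wells in both duplicates, with normal baseline fluorescence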
HEK293 ctr: counter-screen for Kir2.1 inhibitors: effect in parental HEK293 cells. AID 2105. 2,300 tested, 19% active. shares compounds with KCNQ2 enhance. FluxOR thallium flux fluorescence; 0% = unstimulated blank wells. FluxOR signal as % of negative control (100 = no effect), % at 10 µM;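 active = dye signal at least 3 control SD above or below untreated wells in both duplicates, raw fluorescence within 3, either direction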;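 note: percent is based on the flux ratio of peak minus minimum fluorescence over baseline F0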
Numbers stand for hits; - = inactive; . = no result given; + = active, no number. Unless noted, the rule behind the calls is not given here.

SMILES	KCNQ2 enhance	KCNQ2 block	KCNQ2 block conf	KCNQ1 spec	CHO Tl ctr	others
O=C(/C=C/c1cc(Br)ccc1O)c1ccco1	-	-7.68	-35.5%	-41.0%	-29.0%	KCNQ2 patch conf=-;Kir21 conf inh=73.0%;HEK293 ctr=-
FC(F)(F)c1cc(C(F)(F)F)c2ccc(N3CCN(c4ccc(Cl)cc4)CC3)nc2n1	-	-	.	.	.
CCc1cc(/C(Cc2ccc3ccccc3n2)=N\O)c(O)cc1O	-	-12	-35%	-42%	-27%	KCNQ2 patch conf=+
Cc1ccc(NC(=O)CN(C)S(=O)(=O)c2ccc3c(c2)n(C)c(=O)c(=O)n3C)cc1	-	-	.	.	.
CCCCCOc1ccc(Br)cc1CSC(=N)N	.	-	.	.	.	Kir21 conf inh=-;HEK293 ctr=-
Clc1ccc(COc2ccccc2CNCc2cccnc2)cc1	-	-	.	.	.
CC(C)n1c(NCc2nc3ccccc3n2C)nc2ccccc21	.	-	.	.	.
CCCn1c(=O)c(C(=O)NCCc2ccccc2)c(O)c2ccccc21	.	-	.	.	.
CN1\C(=C/C=C/C=C/C=[N+](C)C)C(C)(C)c2ccccc21	-	-9.69	-48.0%	-36.5%	-35.5%	KCNQ2 patch conf=+;Kir21 conf inh=11.5%;HEK293 ctr=-
Cc1ccc(N(C(=O)CNC(=O)c2ccco2)C(C(=O)NCC2CCCO2)c2ccccc2)c(C)c1 (stereo not given)	.	-	.	.	.
CCN1CCN(C(=O)c2cnn3c(C(F)F)cc(-c4ccc(C)cc4)nc23)CC1	-	-	.	.	.
CC1CCc2c(nc3ncnn3c2N2CCN(c3ccccc3)CC2)C1 (stereo not given)	-	-	.	.	.
O=C(O)c1ccccc1NC(=O)c1ccccc1Nc1ccccc1	.	-	.	.	.
COc1cccc(Nc2nc(NCC3CCCO3)c3ccccc3n2)c1 (stereo not given)	-	-10.1	-	-	-	Kir21 conf inh=17.5%;HEK293 ctr=-
COc1ccc(/C=C2/SC(=O)NC2=O)cc1	.	-	.	.	.
CC1CCC(=C(C#N)c2nc(-c3cc4ccccc4oc3=O)cs2)CC1 (stereo not given)	-	-8.52	-	-	-
CCOC(=O)c1oc2cccc(OCC(O)CNC(C)C)c2c1C (stereo not given)	.	-	.	.	.
Cc1cc(C)n(-c2nc(SCCN(C)C)c3c4c(sc3n2)CCCC4)n1	-	-8.89	-30.0%	-31.0%	-	KCNQ2 patch conf=-;Kir21 conf inh=-;HEK293 ctr=-
Cc1ccc(OCC(=O)Nc2ccccc2N2CCOCC2)c(C)c1	-	-7.42	-	-	-	Kir21 conf inh=61.0%;HEK293 ctr=-
O=C(COC(=O)Cn1cnc2ccccc2c1=O)Nc1cc(Cl)ccc1[N+](=O)[O-]	.	-	.	.	.
O=C(NCC(c1ccco1)N1CCc2ccccc2C1)c1cccc(Br)c1 (stereo not given)	-	-7.9	-	-	-
CC1CCN(c2ccc3nnc(CCC(=O)N4CCN(c5ccc(F)cc5)CC4)n3n2)CC1	-	-	.	.	.
Cc1c(CCC(=O)NC2CC2)c(=O)oc2cc(O)ccc12	.	-	.	.	.
Cc1ccc(C(C)C)cc1OCC(=O)Nc1ccc(N2CCCCC2)cc1	.	-	.	.	.
CCc1nc(SCC(=O)Nc2cc(C)on2)c2c(=O)n(C)c(=O)n(C)c2n1	-	-	.	.	.
SMILES	KCNQ2 enhance	KCNQ2 block	KCNQ2 block conf	KCNQ1 spec	CHO Tl ctr	others
CC(C)CN(CC(C)C)C(=O)Cc1coc2ccc3ccccc3c12	-	-8.44	-31.0%	-28.5%	-20.5%	KCNQ2 patch conf=+;Kir21 conf inh=-;HEK293 ctr=-
COc1ccccc1CN1CC(C(=O)NC2CCOCC2)CCC1=O (stereo not given)	.	-	.	.	.
Cc1cccc(COCC(Cc2ccccc2)N2CCN(C(=O)c3cc(Cl)cc(Cl)c3)CCC2=O)c1 (stereo not given)	.	-	.	.	.
COc1cccc(OCc2cc(C(=O)N(C)CCOc3ccc(C)cc3)no2)c1	.	-	.	.	.
N=c1c2c(-c3ccccc3)c(-c3ccccc3)n(Cc3ccco3)c2ncn1CCO	-	-7.04	-	-	-	Kir21 conf inh=37.0%;HEK293 ctr=-
COc1cc(CNCCc2ccccc2)cc(Cl)c1OCc1ccccc1	-	-7.22	-	-	-	Kir21 conf inh=31.0%;HEK293 ctr=-
CCCn1c(NCc2c[nH]c3ccccc23)nc2ccccc21	-	-7.94	-27.5%	-	-	KCNQ2 patch conf=+;Kir21 conf inh=42.5%;HEK293 ctr=-
Cc1ccccc1Nc1nc(N)nc(CCl)n1	.	-	.	.	.
CSCCC(NC(=O)c1ccco1)C(=O)N1CC=C(c2ccccc2)CC1 (stereo not given)	.	-	.	.	.
O=C(CCc1ccccc1)NC1CCSC1=O (stereo not given)	-	-	.	.	.
O=C(c1ccc(-c2ccccc2)cc1)N1CCN(c2ccccn2)CC1	-	-	.	.	.
Cc1nn(-c2ccccc2)c(C)c1NC(=O)COC(=O)c1cc(Br)ccc1O	-	-	.	.	.
c1ccc(Cc2nc3ccccc3n2Cc2ccccc2)cc1	-	-8.06	-46.0%	-44.5%	-36.5%	KCNQ2 patch conf=-;Kir21 conf inh=64.0%;HEK293 ctr=77.0%
Cc1ccc(C(=O)N/C(=C\c2ccc(-c3ccc(Br)cc3)o2)C(=O)NCCCN(C)C)cc1	-	-8.21	-31.0%	-	-	KCNQ2 patch conf=-;Kir21 conf inh=-;HEK293 ctr=-
Cc1ccc(C(C)C)c(OCC(=O)NCC(c2cccs2)N2CCOCC2)c1 (stereo not given)	-	-8.42	-38.5%	-	-	KCNQ2 patch conf=-;Kir21 conf inh=77.5%;HEK293 ctr=-
CCN(CC)CCN(C(=O)c1ccc(Br)s1)c1nc2cc3c(cc2s1)OCCO3	-	-	.	.	.
CC1CCCCN1C(=O)CCS(=O)(=O)c1cccc2nonc12 (stereo not given)	.	-	.	.	.
Cn1cccc1C(NC(=O)c1ccccc1)C(Cl)(Cl)Cl (stereo not given)	-	-	.	.	.
COc1ccc(CNc2cccc(C)n2)c(O)c1	.	-	.	.	.
COc1ccc(CNC(=O)CCCn2nc(C)c3c(C)n(-c4ccc(C)cc4)nc3c2=O)cc1	.	-	.	.	.
CC(NC(=O)c1cccs1)c1ccc(Cl)cc1 (stereo not given)	.	-	.	.	.
Nc1c(Cl)c(Cl)nc(C(=O)OCC(=O)NC2CCCCC2)c1Cl	-	-	.	.	.
CCc1ccccc1NC(=O)CNC(=O)c1ccccc1OCc1c(C)noc1C	.	-	.	.	.
CCN1CCc2nc3sc(C(=O)N4CCc5ccccc5C4)c(N)c3cc2C1	.	-	.	.	.
N=c1c2c(-c3ccccc3)c(-c3ccccc3)n(Cc3ccccc3)c2ncn1CCCn1ccnc1	.	-	.	.	.	Kir21 conf inh=-;HEK293 ctr=-
SMILES	KCNQ2 enhance	KCNQ2 block	KCNQ2 block conf	KCNQ1 spec	CHO Tl ctr	others
CCn1nc(C(=O)Nc2ccccc2N2CCCC2)c2ccccc2c1=O	-	-8	-38%	-	-	KCNQ2 patch conf=-
CCN(CC(=O)Nc1c(F)cccc1F)C(=O)CCc1nc2cc(S(=O)(=O)N3CCOCC3)ccc2n1C	-	-	.	.	.
CCN1/C(=C/c2sc(-c3ccccc3C)c[n+]2C)Sc2ccccc21	-	-7.01	-	-	-	Kir21 conf inh=23.5%;HEK293 ctr=-
COc1ccc(C2CC(=O)c3c(O)cc(O)cc3O2)c(CC=C(C)C)c1OC (stereo not given)	-	-13	-34%	-	-	KCNQ2 patch conf=+
CC(C)CCN1CCNC(=O)C1CC(=O)N(C)CCCN1CCOCC1 (stereo not given)	-	-	.	.	.
S=C(Cc1ccccc1)NCCc1ccccc1	.	-	.	.	.
